From PubChem BioAssay (NCATS)
Several values for one entry are separate records, joined by “and”; a condition that tells them apart may be missing. Equal entries are not always repeated. Inconclusive results are not listed. Where a structure was tested more than once in an assay, its records may differ in their call. Activity calls are given as the source filed them. Unless noted, the call rests on the fitted dose curve.

How the values were obtained:
[1] = biological target: Androgen receptor (Homo sapiens) (UniProt P10275); assay: qHTS assay for small molecule agonists of androgen receptor signaling (AID 588515; active means well fitted curve in the direction sought with a large enough effect in the signal ratio, with a control signal flat; the % refers to the signal ratio; further: on the % scale 0 is the no-effect control and ±100 the full control effect); conditions: AR-UAS-bla HEK293, beta-lactamase ratio, agonist 16 h; stronger effect = higher value
Summary of the method: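 Stimulation of an AR-responsive β-lactamase reporter in GripTite HEK293 cells was measured after 16 h compound exposure at 37 °C, via CCF4 fluorescence after 2 h RT. EC50 from Hill fits, normalized to R1881 at 30 nM.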

[2] = biological target: Androgen receptor (Homo sapiens) (UniProt P10275); assay: qHTS assay for small molecule antagonists of androgen receptor signaling (AID 588516; active means well fitted curve in the direction sought with a large enough effect in the signal ratio, with a control signal flat, not every such curve was filed as active; the % refers to the signal ratio; further: on the % scale 0 is the no-effect control and ±100 the full control effect); conditions: AR-UAS-bla HEK293, beta-lactamase ratio, antagonist mode, 16 h; series mostly up to 76.8 µM
Summary of the method: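 AR-UAS-bla-GripTite HEK 293 cells (2000/well, 5 h at 37 C) received compound titrations, then R1881 at 10 nM final; after 16 h at 37 C, CCF4 dye 2 h RT, beta-lactamase fluorescence read; IC50 from Hill fits.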

[3] = biological target: Glucocorticoid receptor (Homo sapiens) (UniProt P04150); assay: qHTS assay for small molecule antagonists of glucocorticoid receptor signaling (AID 588533; active means well fitted inhibition curve with a large enough effect in the signal ratio, with a control signal flat, not every such curve was filed as active; the % refers to the signal ratio; further: on the % scale 0 is the no-effect control and ±100 the full control effect); conditions: HeLa MMTV-bla, GRE beta-lactamase ratio, antagonist mode, 18 h; series mostly up to 76.8 µM
Summary of the method: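 Antagonist-mode qHTS: compound titrations added to GRE-bla HeLa cells, then dexamethasone 2 nM final; 18 h, 37 C. CCF4 FRET fluorescence normalized to dexamethasone and DMSO; IC50 from Hill fit.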

[4] = qHTS assay for small molecule antagonists of peroxisome proliferator-activated receptor delta signaling (AID 588535); conditions: HEK293T PPARd-UAS-bla, beta-lactamase FRET ratio, 18 h; 460 nm channel;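 further: cells co-treated with a PPAR-delta agonist as stimulator during compound exposure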
Summary of the method: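 Beta-lactamase reporter read-out (405 nm excitation, 460/530 nm emission) after CCF4 loading for 2 hrs at RT. HEK293T PPAR-delta-UAS-bla cells, 2% charcoal/dextran FBS, compounds for 18 hrs at 37 C. Hill fit gave IC50 and efficacy.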

[5] = biological target: Peroxisome proliferator-activated receptor gamma (Homo sapiens) (UniProt P37231); assay: qHTS assay for small molecule agonists of peroxisome proliferator-activated receptor gamma signaling (AID 588536; active means well fitted curve in the direction sought with a large enough effect in the signal ratio, with a control signal flat, not every such curve was filed as active; the % refers to the signal ratio;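 further: 0% = DMSO basal wells and 100% = rosiglitazone at 2 µM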); conditions: HEK293 PPARg-UAS-bla, beta-lactamase ratio, 16 h, percent of rosiglitazone response, DMSO as zero; series mostly up to 76.7 µM
Summary of the method: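 Using GeneBLAzer HEK293 cells, response was quantified by CCF4 fluorescence and normalized between basal DMSO (0%) and rosiglitazone 2 uM (100%); curves yielded half-maximal stimulation concentration and efficacy.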

[6] = biological target: Peroxisome proliferator-activated receptor gamma (Homo sapiens) (UniProt P37231); assay: qHTS assay for small molecule antagonists of peroxisome proliferator-activated receptor gamma signaling (AID 588537; active means well fitted inhibition curve with a large enough effect in the signal ratio, with a control signal flat, not every such curve was filed as active; the % refers to the signal ratio;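 further: reporter cells co-stimulated with 50 nM rosiglitazone agonist during compound treatment; % of control where 0% means no effect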); conditions: HEK293 PPARg-UAS-bla, beta-lactamase ratio, antagonist mode; series mostly up to 76.8 µM
Summary of the method: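 Read-out: CCF4 fluorescence (ex 405, em 460/530 nm) after 2 h at RT. Cells were HEK293 carrying a UAS-bla reporter and treated 16 h at 37 C with compound plus rosiglitazone (50 nM final). Normalized to rosiglitazone and DMSO.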

[7] = biological target: Vitamin D3 receptor (Homo sapiens) (UniProt P11473); assay: qHTS assay for small molecule antagonists of vitamin D receptor signaling (AID 588541); conditions: HEK293T VDR-UAS-bla, beta-lactamase ratio, antagonist mode; series mostly up to 76.7 µM;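 further: receptor activated by calcitriol during compound treatment; on the % scale 0 is the no-effect control and ±100 the full control effect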
Summary of the method: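 VDR-UAS-bla HEK293T cells in 2% charcoal-stripped FBS were stimulated with 1-alpha,25-dihydroxyvitamin D3 (3 nM final) plus compound for 16 h at 37 C. The beta-lactamase CCF4 readout was normalized to 50 nM agonist and DMSO, and Hill fits gave IC50.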

[8] = biological target: Vitamin D3 receptor (Homo sapiens) (UniProt P11473); assay: qHTS assay for small molecule agonists of vitamin D receptor signaling (AID 588543); conditions: HEK293T VDR-UAS-bla, beta-lactamase ratio, 16 h; series mostly up to 76.8 µM;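 further: 0% = DMSO basal and 100% = reference agonist control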
Summary of the method: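 GeneBLAzer VDR-UAS-bla HEK293T cells in 2% charcoal-stripped FBS medium were dosed with compound titrations for 16 h at 37 °C; CCF4 β-lactamase readout (405 nm ex, 460/530 nm em). EC50 and efficacy from Hill fits, normalized to 50 nM calcitriol (100%) and DMSO (0%).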

[9] = qHTS assay for small molecule agonists of retinoid X receptor alpha signaling (AID 588544); conditions: HEK293T RXRa-UAS-bla, beta-lactamase reporter, 18 h; 530 nm emission;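 on activation: 0% = DMSO basal wells and 100% = reference agonist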
[10] = biological target: Retinoic acid receptor RXR-alpha (Homo sapiens) (UniProt P19793); assay: as above; conditions: HEK293T RXRa-UAS-bla, beta-lactamase reporter, 18 h; series mostly up to 76.7 µM
[11] = biological target: Thyroid hormone receptor beta (Homo sapiens) (UniProt P10828); assay: qHTS assay for small molecule agonists of thyroid hormone receptor beta signaling (AID 588545); conditions: TR-UAS-bla GripTite HEK 293, beta-lactamase ratio, agonist mode, 18 h, percent of T3 response, DMSO as zero; series mostly up to 76.7 µM
Summary of the method: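 Agonist activity was read as beta-lactamase CCF4 fluorescence (405 ex, 460/530 em), scaled between DMSO (0%) and 10 nM T3 (100%), then Hill-fitted for EC50 and efficacy. HEK 293 TR-UAS-bla cells in 2% charcoal/dextran FBS medium were exposed 18 h at 37 C.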

[12] = qHTS assay for small molecule antagonists of retinoid X receptor alpha signaling (AID 588546; active means well fitted inhibition curve with a large enough effect in the signal ratio, with a control signal flat, not every such curve was filed as active; the % refers to the signal ratio); conditions: HEK293T RXRa-UAS-bla, beta-lactamase ratio, antagonist mode; measured here: W530 green channel, cytotoxicity proxy
Summary of the method: (§1)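 Beta-lactamase reporter inhibition, read as CCF4 fluorescence ratio (ex 405, em 460/530 nm) after 2 h at RT. HEK293T UAS-bla cells, 2500/well, were stimulated with 9-cis-RA at 500 or 100 nM final alongside test compound for 18 h at 37 C.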

[13] = biological target: Retinoic acid receptor RXR-alpha (Homo sapiens) (UniProt P19793); assay: as above; conditions: HEK293T RXRa-UAS-bla, beta-lactamase ratio, antagonist mode
Summary of the method: as §1

[14] = biological target: Voltage-gated inwardly rectifying potassium channel KCNH2 (Homo sapiens) (UniProt Q12809); assay: qHTS Assay for Small Molecule Inhibitors of the Human hERG Channel Activity (AID 588834; active means well fitted curve in the direction sought with a large enough effect; an effect the other way counts as inactive or inconclusive;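 further: lower thallium flux fluorescence means stronger hERG block; nearly all actives have a fitted effect of over 50% in size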; further: potency means the concentration at half of the fitted maximal effect); conditions: U2OS BacMam hERG, FluxOR thallium flux fluorescence; series mostly up to 46.1 µM
Summary of the method: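 In hERG-transduced U2OS cells, dye-loaded for 1 hr at room temperature in dark, test compounds incubated 10 min at 37 °C before thallium stimulation. AC50 values derived by Hill modelling of concentration-response.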

[15] = biological target: Luciferin 4-monooxygenase (Photinus pyralis) (UniProt P08659); assay: Biochemical firefly luciferase enzyme assay for NPC (AID 624030; active means well fitted curve in the direction sought with a large enough effect; an effect the other way counts as inactive or inconclusive;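 further: purified P. pyralis luciferase at 10 nM with luciferin and ATP substrate; 0% = DMSO and -100% = full luciferase inhibition by PTC124 control; nearly all actives have a fitted effect of over 70% in size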); conditions: purified P. pyralis luciferase, luminescence, 5 min; series mostly up to 58.6 µM
Summary of the method: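 Purified P. pyralis luciferase at 10 nM in 50 mM Tris Acetate (final), luminescence read within 5 minutes of enzyme addition to compounds. Activity normalised to PTC124 versus DMSO; concentration-response curves classed by r2, magnitude and activity.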

[16] = biological target: Estrogen receptor (Homo sapiens) (UniProt P03372); assay: qHTS assay for small molecule antagonists of estrogen receptor alpha signaling (AID 588513; active means well fitted curve in the direction sought with a large enough effect in the signal ratio, with a control signal flat, not every such curve was filed as active; the % refers to the signal ratio; further: on the % scale 0 is the no-effect control and ±100 the full control effect); conditions: ER-alpha-UAS-bla HEK293, beta-lactamase ratio, antagonist mode; series mostly up to 76.9 µM
Summary of the method: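 ER-alpha-UAS-bla GripTite HEK 293 cells in medium with 2% charcoal/dextran-treated FBS were preincubated 4 h at 37 C, dosed with compound (1:2 titration), stimulated with 0.5nM 17-beta-estradiol for 18 h, then read by CCF4 beta-lactamase fluorescence.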

[17] = biological target: Estrogen receptor (Homo sapiens) (UniProt P03372); assay: qHTS assay for small molecule agonists of estrogen receptor alpha signaling (AID 588514); conditions: ER-alpha-UAS-bla HEK293, beta-lactamase ratio, 18 h, percent of full estradiol response, vehicle zero; series mostly up to 76.8 µM;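 further: 0% = vehicle only and 100% = reference agonist; nearly all actives have a fitted effect of over 70% in size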
Summary of the method: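 Fluorescence from CCF4 cleavage reports ER-alpha-driven beta-lactamase expression in HEK 293 cells treated 18 hrs at 37 C. Data normalized to 17-beta-estradiol (20 nM) and DMSO, fitted to Hill equation.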

[18] = biological target: Thyroid hormone receptor beta (Homo sapiens) (UniProt P10828); assay: qHTS assay for small molecule antagonists of thyroid hormone receptor beta signaling (AID 588547; active means well fitted inhibition curve with a large enough effect in the signal ratio, with a control signal flat, not every such curve was filed as active; the % refers to the signal ratio); conditions: TR-UAS-bla HEK293, beta-lactamase ratio, antagonist mode, 18 h
Summary of the method: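 TR-UAS-bla GripTite HEK293 cells in 2% charcoal/dextran FBS medium; compounds 0.59 nM to 92 uM with T3 at 0.4nM final, 18 h at 37 C. Beta-lactamase read by CCF4 fluorescence (460/530 nm); Hill fits gave IC50 and efficacy.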

[19] = S16 Schwann cell viability assay (CellTiter-Glo assay) (AID 624031; active means well fitted curve in the direction sought with a large enough effect; an effect the other way counts as inactive or inconclusive; further: nearly all actives have a fitted effect of over 70% in size; further: potency means the concentration at half of the fitted maximal effect); conditions: S16 rat Schwann cells viability, 24 h; series mostly up to 57.5 µM
Summary of the method: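 CellTiter-Glo ATP luminescence counter-screen in untransfected S16 rat Schwann cells, 24h compound exposure at 37 degree Celsius after overnight seeding (500-750 cells/well); response scaled between cell-free wells and DMSO (0% activity), curves classed by r2 and magnitude.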

Chain of Retinoic acid receptor RXR-alpha (Homo sapiens) (P19793 whole entry, looked up): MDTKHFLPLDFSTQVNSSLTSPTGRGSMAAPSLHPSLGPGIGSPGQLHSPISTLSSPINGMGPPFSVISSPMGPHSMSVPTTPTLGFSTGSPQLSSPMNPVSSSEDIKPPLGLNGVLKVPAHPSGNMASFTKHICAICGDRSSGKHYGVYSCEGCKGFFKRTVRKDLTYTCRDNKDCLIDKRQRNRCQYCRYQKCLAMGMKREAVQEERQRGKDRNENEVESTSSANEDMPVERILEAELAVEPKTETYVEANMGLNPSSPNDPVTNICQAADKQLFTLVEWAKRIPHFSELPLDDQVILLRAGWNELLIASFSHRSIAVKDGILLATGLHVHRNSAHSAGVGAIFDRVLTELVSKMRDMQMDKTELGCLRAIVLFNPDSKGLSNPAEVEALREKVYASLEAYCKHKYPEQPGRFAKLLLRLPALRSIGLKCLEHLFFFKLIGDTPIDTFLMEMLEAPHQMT
Chain of Glucocorticoid receptor (Homo sapiens) (P04150 whole entry, looked up): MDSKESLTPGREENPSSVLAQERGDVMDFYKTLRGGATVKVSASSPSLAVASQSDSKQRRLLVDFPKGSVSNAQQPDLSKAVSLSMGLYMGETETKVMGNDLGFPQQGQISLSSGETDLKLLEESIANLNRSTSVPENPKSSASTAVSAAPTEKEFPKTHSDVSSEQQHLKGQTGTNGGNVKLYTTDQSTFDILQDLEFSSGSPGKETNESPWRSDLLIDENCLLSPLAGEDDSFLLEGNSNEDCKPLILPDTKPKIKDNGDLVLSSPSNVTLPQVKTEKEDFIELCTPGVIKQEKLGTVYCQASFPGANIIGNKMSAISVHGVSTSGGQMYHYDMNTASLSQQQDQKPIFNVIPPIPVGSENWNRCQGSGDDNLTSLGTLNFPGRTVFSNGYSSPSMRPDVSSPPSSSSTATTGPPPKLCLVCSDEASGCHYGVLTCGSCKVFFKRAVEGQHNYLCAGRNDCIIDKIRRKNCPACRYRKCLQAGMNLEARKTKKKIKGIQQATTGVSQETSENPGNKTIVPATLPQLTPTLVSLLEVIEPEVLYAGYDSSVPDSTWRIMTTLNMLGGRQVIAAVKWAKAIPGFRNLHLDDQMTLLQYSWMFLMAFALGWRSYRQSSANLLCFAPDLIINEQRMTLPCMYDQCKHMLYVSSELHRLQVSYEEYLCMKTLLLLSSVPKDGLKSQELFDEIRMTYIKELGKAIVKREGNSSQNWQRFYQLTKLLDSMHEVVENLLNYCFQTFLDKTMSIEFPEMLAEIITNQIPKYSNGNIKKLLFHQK
Chain of Voltage-gated inwardly rectifying potassium channel KCNH2 (Homo sapiens) (Q12809 whole entry, looked up): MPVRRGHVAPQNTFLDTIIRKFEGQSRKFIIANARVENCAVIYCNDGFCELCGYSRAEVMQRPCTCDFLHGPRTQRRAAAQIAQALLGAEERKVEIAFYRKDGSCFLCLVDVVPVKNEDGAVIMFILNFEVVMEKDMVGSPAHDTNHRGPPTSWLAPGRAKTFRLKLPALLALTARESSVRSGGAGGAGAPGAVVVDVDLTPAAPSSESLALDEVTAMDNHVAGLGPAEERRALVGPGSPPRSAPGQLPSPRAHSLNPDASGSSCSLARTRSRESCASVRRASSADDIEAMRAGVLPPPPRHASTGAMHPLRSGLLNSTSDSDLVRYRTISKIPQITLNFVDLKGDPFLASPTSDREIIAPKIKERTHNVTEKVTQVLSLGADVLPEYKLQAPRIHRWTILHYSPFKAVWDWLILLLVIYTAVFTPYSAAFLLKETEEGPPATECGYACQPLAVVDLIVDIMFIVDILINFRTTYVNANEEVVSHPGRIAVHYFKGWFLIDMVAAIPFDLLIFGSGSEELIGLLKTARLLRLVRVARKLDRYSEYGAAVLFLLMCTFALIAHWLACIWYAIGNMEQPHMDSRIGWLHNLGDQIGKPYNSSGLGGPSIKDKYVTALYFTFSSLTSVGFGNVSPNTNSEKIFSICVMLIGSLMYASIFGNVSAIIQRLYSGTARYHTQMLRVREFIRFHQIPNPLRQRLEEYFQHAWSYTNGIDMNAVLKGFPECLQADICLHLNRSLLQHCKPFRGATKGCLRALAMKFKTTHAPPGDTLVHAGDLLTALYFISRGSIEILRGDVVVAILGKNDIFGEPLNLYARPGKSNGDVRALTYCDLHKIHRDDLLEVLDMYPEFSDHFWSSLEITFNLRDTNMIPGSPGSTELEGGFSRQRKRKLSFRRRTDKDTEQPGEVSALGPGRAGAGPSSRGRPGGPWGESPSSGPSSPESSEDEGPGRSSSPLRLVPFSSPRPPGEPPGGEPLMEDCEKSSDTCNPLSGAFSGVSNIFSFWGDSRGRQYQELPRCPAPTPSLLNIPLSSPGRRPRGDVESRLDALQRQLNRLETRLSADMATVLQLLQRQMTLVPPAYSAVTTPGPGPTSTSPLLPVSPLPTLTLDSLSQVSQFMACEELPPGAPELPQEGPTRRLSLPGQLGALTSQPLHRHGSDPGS
Chain of Vitamin D3 receptor (Homo sapiens) (P11473 whole entry, looked up): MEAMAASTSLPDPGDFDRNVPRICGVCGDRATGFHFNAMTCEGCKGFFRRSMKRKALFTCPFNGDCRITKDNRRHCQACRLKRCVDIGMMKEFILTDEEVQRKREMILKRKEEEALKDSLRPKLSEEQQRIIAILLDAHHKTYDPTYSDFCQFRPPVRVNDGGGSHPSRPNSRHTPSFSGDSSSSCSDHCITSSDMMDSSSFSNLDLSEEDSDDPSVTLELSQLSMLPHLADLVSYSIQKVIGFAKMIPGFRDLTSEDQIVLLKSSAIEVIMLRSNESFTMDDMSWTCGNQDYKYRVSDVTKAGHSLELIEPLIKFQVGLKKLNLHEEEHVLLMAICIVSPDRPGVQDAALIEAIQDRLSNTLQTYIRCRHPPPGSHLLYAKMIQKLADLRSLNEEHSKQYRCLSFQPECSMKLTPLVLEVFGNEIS
Chain of Thyroid hormone receptor beta (Homo sapiens) (P10828 whole entry, looked up): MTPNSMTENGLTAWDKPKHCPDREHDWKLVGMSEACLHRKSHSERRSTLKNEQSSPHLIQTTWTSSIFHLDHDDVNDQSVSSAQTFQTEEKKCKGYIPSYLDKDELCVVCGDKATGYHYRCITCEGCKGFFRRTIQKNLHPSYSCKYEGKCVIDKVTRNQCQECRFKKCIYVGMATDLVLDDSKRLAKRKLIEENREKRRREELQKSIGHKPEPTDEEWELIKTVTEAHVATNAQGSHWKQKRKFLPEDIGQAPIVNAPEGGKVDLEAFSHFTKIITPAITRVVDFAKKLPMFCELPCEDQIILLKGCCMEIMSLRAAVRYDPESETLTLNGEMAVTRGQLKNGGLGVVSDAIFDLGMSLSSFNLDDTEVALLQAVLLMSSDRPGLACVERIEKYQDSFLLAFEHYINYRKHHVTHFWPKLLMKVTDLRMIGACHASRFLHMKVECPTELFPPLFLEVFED
Chain of Peroxisome proliferator-activated receptor gamma (Homo sapiens) (P37231 whole entry, looked up): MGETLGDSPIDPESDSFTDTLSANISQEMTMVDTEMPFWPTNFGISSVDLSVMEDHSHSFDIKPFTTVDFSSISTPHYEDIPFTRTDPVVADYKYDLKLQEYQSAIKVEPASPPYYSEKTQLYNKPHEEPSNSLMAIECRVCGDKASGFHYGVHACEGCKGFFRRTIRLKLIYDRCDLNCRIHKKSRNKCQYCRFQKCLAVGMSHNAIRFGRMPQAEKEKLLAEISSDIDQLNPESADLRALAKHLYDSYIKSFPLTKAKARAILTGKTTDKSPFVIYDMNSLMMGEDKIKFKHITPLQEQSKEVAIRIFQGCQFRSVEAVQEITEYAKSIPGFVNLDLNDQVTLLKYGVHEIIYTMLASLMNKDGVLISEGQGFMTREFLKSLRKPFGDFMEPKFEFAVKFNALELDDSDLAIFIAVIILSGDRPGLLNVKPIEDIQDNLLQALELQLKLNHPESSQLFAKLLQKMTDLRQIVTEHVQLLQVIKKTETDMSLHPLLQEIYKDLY
Chain of Luciferin 4-monooxygenase (Photinus pyralis) (P08659 whole entry, looked up): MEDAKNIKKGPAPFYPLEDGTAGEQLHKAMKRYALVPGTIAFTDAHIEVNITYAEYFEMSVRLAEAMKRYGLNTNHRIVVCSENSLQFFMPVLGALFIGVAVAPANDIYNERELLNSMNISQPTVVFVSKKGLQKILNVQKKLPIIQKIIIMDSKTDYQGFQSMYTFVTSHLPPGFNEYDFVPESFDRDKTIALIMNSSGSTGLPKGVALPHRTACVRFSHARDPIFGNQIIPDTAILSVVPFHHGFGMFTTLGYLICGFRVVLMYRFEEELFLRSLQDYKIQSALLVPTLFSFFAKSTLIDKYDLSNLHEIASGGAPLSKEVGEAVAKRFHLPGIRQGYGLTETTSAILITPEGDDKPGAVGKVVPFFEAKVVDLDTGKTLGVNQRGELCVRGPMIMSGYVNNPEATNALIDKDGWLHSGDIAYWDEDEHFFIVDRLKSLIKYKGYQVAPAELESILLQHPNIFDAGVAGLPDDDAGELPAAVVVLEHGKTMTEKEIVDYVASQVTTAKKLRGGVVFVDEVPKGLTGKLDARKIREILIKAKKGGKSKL
Chain of Estrogen receptor (Homo sapiens) (P03372 whole entry, looked up): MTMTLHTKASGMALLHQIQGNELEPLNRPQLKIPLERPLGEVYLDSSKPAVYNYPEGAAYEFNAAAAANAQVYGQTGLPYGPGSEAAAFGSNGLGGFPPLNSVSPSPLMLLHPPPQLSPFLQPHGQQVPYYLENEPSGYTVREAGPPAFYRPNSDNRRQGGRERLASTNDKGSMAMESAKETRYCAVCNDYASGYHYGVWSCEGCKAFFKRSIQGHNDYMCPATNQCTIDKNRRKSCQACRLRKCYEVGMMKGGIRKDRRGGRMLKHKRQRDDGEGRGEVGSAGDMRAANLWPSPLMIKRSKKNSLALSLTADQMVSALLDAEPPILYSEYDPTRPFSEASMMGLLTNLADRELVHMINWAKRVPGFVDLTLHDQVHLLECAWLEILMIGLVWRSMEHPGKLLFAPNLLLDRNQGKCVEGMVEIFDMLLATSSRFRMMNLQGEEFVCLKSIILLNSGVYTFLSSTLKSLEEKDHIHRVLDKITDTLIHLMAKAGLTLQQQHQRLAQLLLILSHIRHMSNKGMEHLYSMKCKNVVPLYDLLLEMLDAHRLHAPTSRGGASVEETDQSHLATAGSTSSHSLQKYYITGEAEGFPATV

COc1cc(OC)c(C(=O)CCCN2CCCC2)c(OC)c1
-15.1%: max response [12]
3.94%: max response [9]
15.9%: max response [4]
inactive: activation [1] 8.09% | outcome [2] | outcome [3] | outcome [5] | Potency [6] | outcome [7] | outcome [8] | outcome [10] | outcome [11] | max response [13] -23.6% | Potency [14] | Potency [15]

OC(CN1CCN(c2cccc(Cl)c2)CC1)C(c1ccccc1)c1ccccc1 (configuration not stated)
active: Potency [14] 1.58 µM

CCc1nc(N)nc(N)c1-c1ccc(Cl)cc1
39.8 µM (active) and inactive: Potency [14]
8.81%: max response [12]
inactive: outcome [16] | outcome [17] | outcome [3] | outcome [7] | outcome [8] | outcome [10] | outcome [11] | max response [13] -13% | activity change % (negative = inhibition) [18] 6.74% and -7.45% | Potency [15] | Potency [19]
-4.91%: max response [4]
19.5% and 21%: max response [9]

CC1(C)C(=O)N(CCN2CCC(C(=O)c3ccc(F)cc3)CC2)c2ccccc21
active: Potency [14] 0.891 µM

CN(C)c1ccc2nc3ccc(=[N+](C)C)cc-3sc2c1
active: Potency [19] 4.05 µM
-22.9%: max response [12]
inactive: outcome [17] | outcome [3] | outcome [5] | outcome [11] | max response [13] -3.23% | activity change % (negative = inhibition) [18] 20.5% | Potency [14]

CC(=O)N1CCN(c2ccc(OC[C@H]3CO[C@](Cn4ccnc4)(c4ccc(Cl)cc4Cl)O3)cc2)CC1
inactive: outcome [17] | outcome [3] | outcome [11]

Oc1ccc(OCc2ccccc2)cc1
inactive: Potency [14]

CNC[C@H](O)c1ccc(O)c(O)c1
-11.1%: max response [9]
-9.39%: max response [12]
inactive: outcome [17] | outcome [5] | Potency [6] | outcome [7] | outcome [8] | outcome [10] | outcome [11] | max response [13] -4.11% | Potency [14] | Potency [15] | Potency [19]

CCOC(=O)C1=C[C@@H](OC(CC)CC)[C@H](NC(C)=O)[C@@H](N)C1
inactive: Potency [14]

CCCc1cc(=O)[nH]c(=S)[nH]1
inactive: outcome [16] | outcome [17] | outcome [5] | Potency [6] | outcome [10] | outcome [11] | max response [13] 3.88% and 3.79% | activity change % (negative = inhibition) [18] 8.46% | Potency [14] | Potency [15]
15.2% and -59%: max response [4]
3.33% and 11.8%: max response [9]
2.58% and 1.92%: max response [12]
